This is an account of results in article PMC5540273 (PLoS ONE, 2017).

Some test systems named below: PLK2; PLK3; PLK4; PRKCD; PRKCE; PRKCH; PRKCI; PRKCQ; PRKD1; PRKD2; PRKD3; PRKG1; PRKG2; PRKX; PRP4; QSK; RAF1; RET.
Holding throughout (details): concentration: 1 μM, replicates: in singlicate; n = 1
For another experiment, the system named is T1, PRKR.
T1 construct: gene EIF2AK2

A further experiment relates to T2, PYK2.
T2 construct: gene PTK2B
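Also: KINOMEscan kinase panel screen.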

On to `CCNC(=O)/C=C/c1n[nH]c2cc(Sc3ccccc3C(=O)NC)ccc12`, for which the “%Inh” value is 17% in the experiment with PLK2; 18% in the experiment with PLK3; 91.9% in the experiment with PLK4; 6% in the experiment on PRKCD; 3% in the experiment on PRKCE; 0% with PRKCH. Also, the “%Inh” value with PRKCI is recorded as 5%; in the experiment on PRKCQ it was 0%; with PRKD1, 3%; with PRKD2, 14%; in the experiment on PRKD3, 0%; in the experiment with PRKG1, 14%. Moreover, the “%Inh” value was found to be 2% with PRKG2; 0% with PRKR; 3% with PRKX; 0% with PRP4; 0% with PYK2; 0% in the experiment on QSK. Besides, the results for the “%Inh” value with RAF1 and with RET were 0% and 80%, respectively.
Turning to `COC(=O)Nc1nc2ccc(Oc3ccc(CC(=O)Nc4cc(C(F)(F)F)ccc4F)cc3)cc2[nH]1` [GW680903], the “%Inh” value in the experiment on PLK2 was found to be 0%; in the experiment with PLK3 it was 0%; with PLK4, 0%; with PRKCD, 0%; with PRKCE, 9%; in the experiment with PRKCH it was 0%. Further, the “%Inh” value in the experiment with PRKCI is on record as 17%; in the experiment with PRKCQ it was 0%; in the experiment on PRKD1 it was 0%; in the experiment on PRKD2, 0%; in the experiment on PRKD3 it was 18%; with PRKG1, 0%. Moreover, the “%Inh” value in the experiment with PRKG2 turned out to be 0%; in the experiment with PRKR it was 0%; in the experiment with PRKX, 2%; in the experiment with PRP4, 32%; in the experiment on PYK2, 0%; in the experiment with QSK, 0%. For the same compound, the “%Inh” value in the experiment on RAF1 was determined as 86%; with RET it was 97.7%.
As to `COc1cccc(C2=C(Nc3cccc(O)c3)C(=O)NC2=O)c1` [SB-390771], the “%Inh” value is reported as 0% in the experiment on PLK2; 0% with PLK3; 15% with PLK4; 20% in the experiment with PRKCD; 27% in the experiment on PRKCE; 19% in the experiment with PRKCH. For the same compound, the “%Inh” value turned out to be 16% in the experiment on PRKCI; 98.4% with PRKCQ; 0% in the experiment on PRKD1; 0% with PRKD2; 7% in the experiment with PRKD3; 9% in the experiment on PRKG1. The “%Inh” value in the experiment on PRKG2 is 81%; in the experiment on PRKR, 15%; with PRKX, 20%; in the experiment on PRP4, 41%; in the experiment with PYK2, 43%; in the experiment with QSK it was 0%. For the same compound, the figures for the “%Inh” value in the experiment with RAF1 and in the experiment with RET were 20% and 1%, respectively.
Turning to `COc1cccc(-c2nc(-c3ccccc3)[nH]c2-c2ccncc2)c1` [SB-610250], the “%Inh” value in the experiment on PLK2 stood at 0%; with PLK3, 0%; with PLK4, 0%; with PRKCD it was 0%; with PRKCE, 7%; in the experiment on PRKCH, 0%. In addition, the “%Inh” value in the experiment on PRKCI is given as 25%; in the experiment on PRKCQ, 0%; in the experiment on PRKD1, 14%; with PRKD2, 0%; in the experiment with PRKD3 it was 11%; with PRKG1 it was 0%. Moreover, the “%Inh” value is listed as 0% with PRKG2; 0% in the experiment with PRKR; 0% in the experiment with PRKX; 70% with PRP4; 0% with PYK2; 8% with QSK. The “%Inh” value came to 34% in the experiment on RAF1 and 25% in the experiment on RET.
In the case of `CN(c1ccc(F)c(NC(=O)c2cccc(OC(C)(C)C#N)c2Cl)c1)c1ccc2nc(NC(=O)C3CC3)sc2n1`, the “%Inh” value in the experiment with PLK2 was found to be 0%; with PLK3 it was 0%; in the experiment with PLK4 it was 0%; in the experiment with PRKCD, 0%; in the experiment on PRKCE, 0%; in the experiment on PRKCH it was 16%. Further, the “%Inh” value in the experiment with PRKCI came to 4%; in the experiment with PRKCQ, 5%; in the experiment with PRKD1 it was 0%; with PRKD2 it was 3%; in the experiment with PRKD3, 0%; with PRKG1 it was 0%. In addition, the “%Inh” value worked out at 3% with PRKG2; 0% with PRKR; 1% in the experiment on PRKX; 18% in the experiment on PRP4; 3% in the experiment on PYK2; 0% in the experiment with QSK. The “%Inh” value is given as 96.1% in the experiment on RAF1 and 100% with RET.
As to `Cc1cc(-c2ccnc(Nc3cccc(C#N)c3)n2)cc(C)c1O` [GSK1440913], the “%Inh” value in the experiment on PLK2 is 0%; in the experiment on PLK3, 0%; in the experiment with PLK4, 15%; with PRKCD, 0%; in the experiment with PRKCE, 6%; in the experiment on PRKCH it was 5%. Also, the “%Inh” value in the experiment on PRKCI worked out at 5%; in the experiment with PRKCQ, 12%; in the experiment with PRKD1 it was 0%; in the experiment with PRKD2, 0%; with PRKD3 it was 0%; with PRKG1, 0%. The “%Inh” value in the experiment on PRKG2 is 0%; in the experiment with PRKR, 52%; in the experiment with PRKX it was 0%; with PRP4, 92.8%; with PYK2, 27%; with QSK it was 23%. Besides, the “%Inh” value is on record as 13% with RAF1 and 0% with RET.
Turning to `CN(c1ccc(NC(=O)Nc2cccc(Cl)c2)cc1)c1ccnc(N)n1.Cl` [GW830707], the “%Inh” value came out at 14% with PLK2; 3% in the experiment with PLK3; 14% with PLK4; 7% in the experiment on PRKCD; 28% in the experiment with PRKCE; 0% in the experiment on PRKCH. Further, the “%Inh” value in the experiment on PRKCI, with PRKCQ, in the experiment on PRKD1, with PRKD2, with PRKD3 and in the experiment on PRKG1 was 0% in each case. Moreover, the “%Inh” value in the experiment with PRKG2 amounted to 0%; with PRKR it was 0%; in the experiment with PRKX, 0%; in the experiment on PRP4, 12%; in the experiment on PYK2 it was 0%; in the experiment on QSK, 15%. Moreover, the results for the “%Inh” value in the experiment with RAF1 and in the experiment on RET were 17% and 50%, respectively.
`Cc1ccc(O)cc1Nc1ccnc2cc(-c3ccc(CN4CCCCC4)o3)ccc12` [GW557777]: the “%Inh” value in the experiment on PLK2 is on record as 13%; in the experiment with PLK3, 0%; in the experiment on PLK4, 0%; with PRKCD, 0%; in the experiment on PRKCE it was 0%; in the experiment on PRKCH it was 0%. Further, the “%Inh” value in the experiment with PRKCI turned out to be 0%; with PRKCQ, 0%; in the experiment on PRKD1, 96.5%; in the experiment with PRKD2, 97.8%; with PRKD3 it was 95.1%; in the experiment on PRKG1 it was 0%. Moreover, the “%Inh” value was 0% with PRKG2; 1% with PRKR; 0% in the experiment with PRKX; 0% in the experiment on PRP4; 5% with PYK2; 41% in the experiment on QSK. The “%Inh” value in the experiment on RAF1 turned out to be 7%; with RET it was 100%.
For `Cc1ccc(NC(=O)c2ccc(Cl)c(Cl)c2)cc1-c1ccc(C(=O)Nc2ccncc2)cc1` [GSK1398460], the “%Inh” value came out at 0% in the experiment with PLK2; 0% with PLK3; 8% in the experiment with PLK4; 0% in the experiment on PRKCD; 10% in the experiment with PRKCE; 22% in the experiment on PRKCH. In addition, the “%Inh” value in the experiment with PRKCI is reported as 0%; in the experiment on PRKCQ, 15%; with PRKD1, 15%; in the experiment with PRKD2, 0%; in the experiment on PRKD3 it was 23%; with PRKG1, 13%. For the same compound, the “%Inh” value in the experiment with PRKG2 is reported as 0%; in the experiment on PRKR, 7%; in the experiment with PRKX, 17%; in the experiment with PRP4, 0%; in the experiment on PYK2 it was 13%; in the experiment with QSK it was 0%. Moreover, the “%Inh” value was found to be 78% in the experiment on RAF1 and 38% with RET.
As to `CN(C)CCOc1ccc(-c2cc(-c3ccc(Cl)c(O)c3)c(-c3ccncc3)[nH]2)cc1.Cl.Cl` [SB-684387], the “%Inh” value in the experiment with PLK2 was 4%; in the experiment with PLK3 it was 11%; in the experiment on PLK4, 31%; in the experiment on PRKCD, 0%; in the experiment with PRKCE, 26%; in the experiment with PRKCH, 2%. The “%Inh” value with PRKCI is given as 14%; with PRKCQ, 3%; in the experiment with PRKD1, 14%; in the experiment on PRKD2 it was 2%; with PRKD3 it was 15%; with PRKG1 it was 11%. In addition, the “%Inh” value in the experiment with PRKG2 turned out to be 80%; in the experiment with PRKR, 11%; in the experiment on PRKX it was 17%; with PRP4, 15%; with PYK2, 0%; in the experiment with QSK, 3%. In addition, the “%Inh” value is recorded as 88% in the experiment on RAF1 and 60% in the experiment with RET.
